# Counter-ions that a name gives are not always drawn.
# Tested on: Saccharomyces cerevisiae BY4741 SeMeCo community
# Assay: z-score of subpopulation abundance vs DMSO median, subpopulation auxotrophic for L; higher = larger share of this subpopulation than in DMSO controls
# Settings: 10 µM; 24 h; SM minimal medium; subpopulation (auxotrophy): L
# Experimental: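 Fluorescent four-plasmid SeMeCo (self-establishing metabolically cooperating S. cerevisiae BY4741 community; plasmids pH-mRuby2, pL-mWasabi, pU-eCFP, pM-TagRFP657) was grown 24 h in minimal SM medium with each Selleck FDA-approved drug at 10 µM in 384-well plates. Cells were fixed and imaged by high-content confocal microscopy. For each auxotrophic subpopulation (and the prototroph), a z-score gives the deviation from the DMSO vehicle-control population median.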
row,SMILES,z-score of subpopulation abundance
1,CN1[C@@H]2CC[C@H]1C[C@@H](OC(=O)C(CO)c1ccccc1)C2 (stereo not given in full) [Atropine sulfate monohydrate],-0.2
2,C=C(C)[C@H]1Cc2c(ccc3c2O[C@@H]2COc4cc(OC)c(OC)cc4[C@@H]2C3=O)O1 [Rotenone (Barbasco)],0.46
3,CCOC(=O)Nc1ccc(NCc2ccc(F)cc2)cc1N [Retigabine],-0.58
4,C#C[C@]1(O)C=C[C@H]2[C@@H]3CCC4=CC(=O)CC[C@@H]4[C@H]3CC[C@@]21CC [Gestodene],0.46
5,CN(C)[C@@H]1C(=O)C(C(N)=O)=C(O)[C@@]2(O)C(=O)C3=C(O)c4c(O)cccc4[C@@](C)(O)[C@H]3[C@H](O)[C@@H]12 [Oxytetracycline (Terramycin)],0.2
6,CN[C@@H]1[C@@H](O)[C@@H](O[C@@H]2[C@@H](O)[C@H](O[C@H]3O[C@H](CN)CC[C@H]3N)[C@@H](N)C[C@H]2N)OC[C@]1(C)O.CN[C@@H]1[C@@H](O)[C@@H](O[C@@H]2[C@@H](O)[C@H](O[C@H]3O[C@H]([C@@H](C)N)CC[C@H]3N)[C@@H](N)C[C@H]2N)OC[C@]1(C)O.CN[C@@H]1[C@@H](O)[C@@H](O[C@@H]2[C@@H](O)[C@H](O[C@H]3O[C@H]([C@@H](C)NC)CC[C@H]3N)[C@@H](N)C[C@H]2N)OC[C@]1(C)O [Gentamicin Sulfate],-0.91
7,CC(C)N(CCC(C(N)=O)(c1ccccc1)c1ccccn1)C(C)C (stereo not given) [Disopyramide],2.35
8,CCN1CC2(OC(=O)c3ccccc3NC(C)=O)CCC(OC)C34C1C(CC23)C1(O)CC(OC)C2CC4C1(O)C2OC (stereo not given) [Lappaconitine],0.34
9,CN1c2ccccc2C(NCCCCCCC(=O)O)c2ccc(Cl)cc2S1(=O)=O (stereo not given) [Tianeptine sodium],-0.37
10,CCC1=C[C@H]2CN3CCc4c([nH]c5ccccc45)[C@](C(=O)OC)(C2)[C@H]13 [Catharanthine],-0.77
11,CCCN1C[C@H](CSC)C[C@@H]2c3cccc4[nH]cc(c34)C[C@H]21 [Pergolide Mesylate],0.12
12,CC1(C)SC2C(N)C(=O)N2C1C(=O)O (stereo not given) [6-Aminopenicillanic acid],-0.39
13,Oc1cccc2cccnc12 [8-Hydroxyquinoline],-1.01
14,CN1[C@@H]2C[C@@H](OC(=O)[C@H](CO)c3ccccc3)C[C@H]1[C@@H]1O[C@@H]12 [Scopolamine HBr],-0.33
15,O=C(O[C@H]1C[C@H]2CC[C@@H](C1)[N+]21CCCC1)C(O)(c1ccccc1)c1ccccc1 [Trospium chloride],-0.17
16,CC[C@@]1(O)C(=O)OCc2c1cc1n(c2=O)Cc2cc3ccccc3nc2-1 [Camptothecin],-0.35
17,Cc1cc(O)ccc1Cl [Chlorocresol],-0.62
18,CC(C)=CCOc1c2occc2cc2ccc(=O)oc12 [Imperatorin],1.37
19,C[N+]1(C)[C@@H]2C[C@@H](OC(=O)[C@H](CO)c3ccccc3)C[C@H]1[C@@H]1O[C@@H]12 [Methscopolamine],0.57
20,Cn1cc(C2=C(c3cn(C4CCN(Cc5ccccn5)CC4)c4ccccc34)C(=O)NC2=O)c2ccccc21,-1.15

row,SMILES,z-score of subpopulation abundance
1,C=CCN1C[C@H](C(=O)N(CCCN(C)C)C(=O)NCC)C[C@@H]2c3cccc4[nH]cc(c34)C[C@H]21 [Cabergoline],0.36
2,O=[N+]([O-])C(Br)(CO)CO [Bronopol],-0.82
3,Nc1ccncc1 [4-Aminopyridine],0.44
4,N[C@@H]1C[C@H]1c1ccccc1 [Tranylcypromine (2-PCPA) HCl],-0.64
5,O=C(O[C@H]1C[N+]2(CCCOc3ccccc3)CCC1CC2)C(O)(c1cccs1)c1cccs1 [Aclidinium Bromide],-1.04
6,CCOC(=O)Nc1ccc(NCc2ccc(F)cc2)cc1N [Retigabine 2HCl],-0.41
7,NC(=O)CN1CCCC1=O [Piracetam],1.45
8,CN(C)C(=O)Oc1cccc([N+](C)(C)C)c1 [Neostigmine Bromide],0.65
9,CN(C)[C@@H]1C(=O)C(C(N)=O)=C(O)[C@@]2(O)C(=O)C3=C(O)c4c(O)cccc4[C@@](C)(O)[C@H]3[C@H](O)[C@@H]12 [Oxytetracycline Dihydrate],-0.76
10,CC(=O)OCC1=C(C(=O)O)N2C(=O)C(N)C2SC1 (stereo not given) [7-Aminocephalosporanic acid],0.13
11,CC[C@H]1[C@@H]2C[C@H]3[C@@H]4N(C)c5ccccc5[C@]45C[C@@H]([C@@H]2[C@H]5O)N3[C@@H]1O [Ajmaline],-0.67
12,O=c1[nH]c2ccccc2n1CCCN1CCC(n2c(=O)[nH]c3cc(Cl)ccc32)CC1 [Domperidone],0.55
13,N#Cc1nn(-c2c(Cl)cc(C(F)(F)F)cc2Cl)c(N)c1[S+]([O-])C(F)(F)F (stereo not given) [Fipronil],-0.6
14,C=C[C@H]1CN2CC[C@H]1C[C@H]2[C@H](O)c1ccnc2ccccc12 [Cinchonidine],0.13
15,CCN(CC)CCOC(=O)C(O)(c1ccccc1)c1ccccc1 [Benactyzine hydrochloride],0.45
16,C[N+]12CCC(CC1)C(OC(=O)C(O)(c1ccccc1)c1ccccc1)C2 (stereo not given) [Clidinium Bromide],0.14
17,CC(NC(C)(C)C)C(=O)c1cccc(Cl)c1 (stereo not given) [Amfebutamone (Bupropion) HCl],0.13
18,COc1ccc(C=O)cc1 [p-Anisaldehyde],-0.63
19,C[CH2][Hg][S]c1ccccc1C(=O)[O-].[Na+] [Thimerosal],-2.54
20,COc1cc2c(cc1OC)C1CC(=O)C(CC(C)C)CN1CC2 (stereo not given) [Tetrabenazine (Xenazine)],1.69

# Source: the supplement of paper PMC8975748
